Screening results as filed in PubChem.
The list is not random: actives were taken first. Their share in the collection is about 2.8%.
Giardia kill = Giardia lamblia killing | Giardia lamblia trophozoite viability | activity change, % at 7.66 µM, hits read low | 340,000 tested, 0.15% active; in the data active = activity change below about -80%; inconclusive = between about -30% and that limit;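 also: parasites exposed to compound for two days anaerobically before the ATP read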
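Media and compound were dispensed first, then trophozoites at 100 cells/well; plates sat 48 hrs at 37 deg C without oxygen before ATP luminescence reagent was added and read after 15-30 min at room temperature.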
B2AR arrestin = recruits beta-arrestin to the human beta2-adrenergic receptor. P07550. beta-arrestin recruitment to beta2AR, cell-based reporter. Potency, µM (titrated, usually from 46.1 µM), usual class: activators. 330,000 tested, 0.02% active. AID 492947; active = well fitted activation curve with a large enough effect; inconclusive = small, poorly fitted or top-dose-only effect; also: nearly all actives have a fitted effect of over 65% in size
Target sequence (P07550 whole entry, looked up): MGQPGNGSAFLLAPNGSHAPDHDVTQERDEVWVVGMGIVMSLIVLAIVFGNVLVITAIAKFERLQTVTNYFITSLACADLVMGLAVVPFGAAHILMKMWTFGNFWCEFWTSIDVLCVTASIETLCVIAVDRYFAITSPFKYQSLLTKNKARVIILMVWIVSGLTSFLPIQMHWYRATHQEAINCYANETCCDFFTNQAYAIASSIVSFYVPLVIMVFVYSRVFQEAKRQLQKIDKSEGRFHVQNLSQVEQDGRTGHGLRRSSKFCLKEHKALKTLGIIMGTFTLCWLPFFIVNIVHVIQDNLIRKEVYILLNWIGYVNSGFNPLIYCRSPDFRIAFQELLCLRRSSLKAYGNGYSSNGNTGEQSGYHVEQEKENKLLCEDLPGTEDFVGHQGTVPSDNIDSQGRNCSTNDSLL
D3 antag = antagonists of human D3 dopamine receptor. D3R cells, DiscoveRx beta-arrestin luminescence, antagonist mode; hits give low values. max response, negative = inhibition, %. 360,000 tested, 2.5% active; in the data active = max response below about -50%; inconclusive = no clear call, values can overlap the other calls
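Cells plated overnight at 1500 cells/well, then exposed to library compounds with dopamine controls for 90 minutes at 37 degrees C. DiscoveRx reagent added for 30–60 minutes at room temperature; luminescence read, quantitative HTS format.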
D3 ag = activates the human D3 dopamine receptor | P35462 | D3R DiscoveRx beta-arrestin cells, luminescence, 90 min | max activation, % | 410,000 tested, 0.58% active | AID 652048; in the data active = max activation above about 30%
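Agonist mode: compounds and dopamine controls were applied to plated cells for 90 min at 37 degrees C after an overnight attachment at 1500 cells/well. Luminescent read-out followed 30 - 60 minutes at room temperature with DiscoveRx detection reagent.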
Hits are given with their value; i = inactive; ? = inconclusive; nt = no result given.

SMILES	Giardia kill	B2AR arrestin	D3 antag	D3 ag
CCc1cc2c(cc3c(=O)n(CC(=O)NC4CCCCC4)ncn32)s1	nt	nt	nt	i
O=C(c1ccco1)N1CCC(c2nc3c(nnn3Cc3c(Cl)cccc3Cl)c(=O)[nH]2)CC1	i	i	i	i
Cc1ccccc1CC1(CO)CCCN(Cc2nc(-c3cccs3)oc2C)C1 (stereo not drawn)	i	i	-104	i
Cc1ccccc1CNc1ncnc2c1ncn2[C@@H]1O[C@H](CO)[C@@H](O)[C@H]1O	nt	nt	nt	i
CC1CCN(CC(O)COCCOc2ccc(Br)cc2)CC1 (stereo not drawn)	i	i	i	i
CNc1ncnc(Sc2nc(N)nc3nc[nH]c23)c1[N+](=O)[O-]	i	nt	i	i
CCN1CCN(c2cc(-c3ccc(F)cc3)c3c(n2)CCCCCC3)CC1	nt	nt	nt	i
CCc1ccc(OCCCCn2c(CCNC(=O)C3CCCCC3)nc3ccccc32)cc1	i	nt	nt	nt
CC(C)c1nc2c(s1)CCc1onc(-c3ccc(Cl)cc3)c1-2	i	i	i	32
c1cnc2c(c1)ccc1cccnc12	i	?	-76	i
O=C(CCN1C(=O)COc2ccccc21)NCCC1=CCCCC1	i	i	-110	i
O=Cc1c[nH]c2ccccc12	i	nt	nt	nt
Clc1cc(Br)ccc1OCCCNCc1ccccc1	i	i	-88.1	i
COc1cc(NCCCCC(C)N)c2nccc(C)c2c1 (stereo not drawn)	nt	nt	i	i
Cc1ccc(Nc2cc(C)c3c(O)cccc3n2)cc1C	i	i	i	i
CN(C)C(CNC(=O)c1cccc(S(=O)(=O)N2CCN(c3ccccc3)CC2)c1)c1ccccc1 (stereo not drawn)	i	nt	-71	i
CC1(C(=O)Nc2ccc3c(c2)OCO3)Cc2c(-c3ccc4c(c3)OCO4)ccnc2O1 (stereo not drawn)	nt	nt	i	i
COC(=O)c1ccc(N2CCc3ccccc32)c([N+](=O)[O-])c1	i	i	i	i
O=C1Nc2ccc(F)cc2C12Nc1ccccc1-c1nnc(SCc3ccccc3)nc1O2 (stereo not drawn)	i	i	-81	i
O=C1Nc2ccc(Cl)cc2C(=O)C1(F)c1ccccc1 (stereo not drawn)	i	i	i	37
O=C(NCCc1c[nH]c2ccccc12)OCCCCOC(=O)NCCc1c[nH]c2ccccc12	i	i	i	60
COc1ccccc1N1CCN(C(=O)c2cc(S(=O)(=O)N3CCC(C)CC3)cn2C)CC1	nt	nt	nt	i
O=C(c1ccc(NC2=NC3CS(=O)(=O)CC3S2)cc1)N1CCN(c2ccccc2F)CC1 (stereo not drawn)	i	i	-61.0	i
CCOC(=O)C1CCN(S(=O)(=O)c2cc(-c3onc(C)c3C)ccc2C)CC1	nt	nt	nt	i
Cc1nc(SCC(=O)NCc2ccco2)c2c3c(sc2n1)CCCC3	i	i	i	i
SMILES	Giardia kill	B2AR arrestin	D3 antag	D3 ag
O=C(NC(c1ccccc1)c1ccsc1)C1CCN(Cc2ccc(Cl)c(Cl)c2)CC1 (stereo not drawn)	nt	nt	-61	i
Nc1ncnc(Sc2ncccn2)c1[N+](=O)[O-]	i	i	-84.3	i
C[C@@H]1CN(C(=O)c2nc3ccc(Cl)cn3c2CN[C@H]2CCCCNC2=O)C[C@H](C)O1	i	i	i	i
N#CC(C#N)=C1C=CC=CN1/C(=C\c1ccco1)C(=O)c1ccc(Cl)cc1	i	i	-108	i
CC(=O)NN1C(=O)/C(=C\c2ccc(Br)o2)SC1=S	i	i	-59	i
O=C(NC(=O)c1ccc(F)cc1)Nc1ccc(-c2cc(C(F)(F)F)nn2-c2ccccc2)cc1	nt	nt	nt	i
Cc1[nH]c2ccccc2c1C(O)CN1CCN(c2cccc(C(F)(F)F)c2)CC1 (stereo not drawn)	i	i	-74	i
O=C(NN=Cc1cc(Cl)ccc1[N+](=O)[O-])c1cccc2ccccc12	i	nt	i	i
O=C(Nc1cccc(C(F)(F)F)c1)c1ccc2c(c1)nnn2C1CCCC1	nt	nt	nt	i
O=C(O)c1ccccc1-c1ccccc1C(=O)Nc1nc2ccccc2s1	i	i	i	i
CCNC(=O)C1(C)CCCN1C(=O)c1ccc(F)c(Cl)c1 (stereo not drawn)	nt	nt	i	i
CNC(=O)c1ccc2nc(-c3cccc(C)c3)c(-c3cccc(C)c3)nc2c1	i	nt	nt	nt
COC(=O)c1cc(=O)nc2sc3ccccc3n12	?	i	-51	i
Cc1[nH]n(-c2ccccc2)c(=O)c1C(c1ccc(O)c([N+](=O)[O-])c1)c1c(C)[nH]n(-c2ccccc2)c1=O	i	nt	-91	i
COc1ccccc1N1CCN(CCCCOc2cccc3ccccc23)CC1	i	i	-68.6	i
Cc1ccc(SC2=NS(=O)(=O)c3ccccc32)c(C)c1	i	nt	nt	nt
CCCC(c1nnnn1Cc1cccs1)N1CCN(C2CCCC2)CC1 (stereo not drawn)	i	i	i	i
Cc1n[nH]c(C)c1Sc1ccccc1N=Cc1cc(Cl)cc([N+](=O)[O-])c1O	i	i	-131.2	i
OC1CCCN(C(=S)NCc2ccccc2)C1 (stereo not drawn)	i	i	-73	i
CCOC(=O)N1CCN(S(=O)(=O)c2ccc3[nH]c(=O)oc3c2)CC1	i	i	i	34.0
CC1(C)CC(=O)c2cc(OCC(=O)NCCCN3CCN(c4ccc(F)cc4)CC3)ccc2O1	i	i	-80.8	i
CC1=C/C(=N\NC(=S)NCc2ccccc2)CC1	i	7.08µM	i	i
CCOC(=O)c1cccc(Nc2cc(C)nc(C)n2)c1	nt	nt	nt	i
Cc1oc(C(C)(C)C)cc1C(=O)NC1CCN(Cc2ccccc2)CC1	i	i	-79.7	i
COc1ccc(NC(=O)c2oc3ccc(S(=O)(=O)N(C)C4CCCCC4)cc3c2C)cc1Cl	nt	nt	nt	i
SMILES	Giardia kill	B2AR arrestin	D3 antag	D3 ag
CN(Cc1ccccc1)c1ccc(C(CC(N)=O)NC(=O)c2ccc(Br)cc2)cc1[N+](=O)[O-] (stereo not drawn)	i	i	-52	i
Cc1c(N=Nc2ccc(O)cc2)c(=O)n(-c2ccccc2)n1C	?	i	i	i
C=C1SC(Nc2c(C)cc(C)cc2C)=NC12CCCCC2	i	i	-54.4	i
CSc1ccc(C2=CC(=O)C[C@H](c3ccc4c(c3)OCO4)C2)cc1	i	i	-51.9	i
Cc1cc(OCC(=O)Nc2ccc(C(=O)OC3CCCCC3)cc2)ccc1Cl	nt	nt	nt	i
CCN1CC=C2C(C#N)=C(N)C(C#N)(C#N)C(c3cc(Cl)ccc3Cl)C2C1 (stereo not drawn)	i	i	-90.1	i
CCOC(=O)c1c(C)[nH]c(C(=O)COC(=O)c2[nH]c(C)c(C(C)=O)c2C)c1C	i	i	i	37.2
CC(C)N1CC=C2C(C#N)=C(N)C(C#N)(C#N)C(c3ccccc3)C2C1 (stereo not drawn)	i	i	-76.7	i
COc1ccc(CN2C3CCCC2CC(NC(=O)Nc2ccccc2)C3)cc1 (stereo not drawn)	i	i	-63.8	i
CN1CCC/C1=C/C=C1\SC(=S)NC1=O	i	i	-64	i
NCCCC[C@H](N)C(=O)O	nt	nt	nt	i
